About 83,000 compounds went through this panel and 20% of them were active in at least one assay; those are over-represented in the sample as a whole.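 Treatment: one concentration, 48 hours, 96-well format. Scoring: percent growth, with anything below 10 considered active.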 A number with no mark means an inactive call. Calls of active or inactive are those of the source.

Consider 25 molecules from PubChem BioAssay (NCI).

In the test the test system is T-47D breast. Kind of test: NCI-60 one-dose screen, 48 h (100 = growth as untreated, 0 = no growth, -100 = all killed). The following applies: 10 µM unless noted.
For `CCOc1ccccc1NC(=O)N/C(N)=N/c1nc2ccccc2s1`, the growth is 41.5%.

As for `N#CC1=C(c2cccs2)Nc2c(c(-c3ccccc3)nn2-c2ccccc2)C12C(=O)Nc1ccc(Br)cc12` (stereo not given), the growth is 1.8% (active).

With `COc1cc(CNC(=O)C[C@H](C)CCC=C(C)C)ccc1OCc1cn(-c2ccc(Cl)c(Cl)c2)nn1`, the growth was 33.6%.

In the case of `CN1C(=O)/C(=C\C(=O)c2cc3ccccc3oc2=O)c2ccccc21`, the growth is 67.4%.

Regarding `COc1ccc(Nc2nnc(-c3c[nH]c4ccccc34)o2)cc1`, the growth was 71.9%.

As to `Cc1ccc(C2CC(c3ccc(NC(=O)Nc4ccccc4)cc3)=NN2c2ccc(S(N)(=O)=O)cc2)cc1` (stereo not given), the growth was -74.7% (active).

`Cc1ccc(C(=O)Nc2cc(-n3cnc(F)c3)cc(C(F)(F)F)c2)cc1C#Cc1cnc2cccnn12`: the growth is 76.1%.

`CCCCCCCCc1ccc(C(=O)Nc2ccc(C)c(OP(=O)(O)O)c2)cc1`: the growth is 90%.

On to `C=CCn1c(O)c(N=Nc2nc(-c3cc4ccccc4oc3=O)cs2)c2ccccc21`, for which the growth is 88.8%.

For `FC(F)(F)c1cc2c(Cl)ncnc2n1CCN1CCOCC1`, the growth was 96.2%.

For the molecule `C/C(=N\Nc1ccc(C(=O)O)cc1)c1cnn(-c2cc(=O)[nH]c3ccc(C)cc23)c1C`, the growth was 98.9%.

`CCN1CCN(Cc2ccc(C(=O)Nc3cccc(Nc4ccc5c(OC)cccc5n4)c3)cc2C(F)(F)F)CC1`: the growth is -71.4% (active).

For `Nc1nn2c(-c3cc4cc(Br)ccc4oc3=O)ccnc2c1N=Nc1ccccc1`, the growth was 29.6%.

As to `Cc1cccc(-c2ccccc2Oc2ccc3nnc(Cl)n3n2)c1`, the growth is 111%.

As for `Cc1ccc(/C=C/C(=O)c2ccc(S(=O)(=O)NCCNc3nc(N(C)C)nc(N4CCOCC4)n3)cc2)cc1`, the growth is 69.6%.

Take `C#CCN(C)CCCOc1ccc(N(C)C(=O)c2cc(C(C)C)c(O)cc2O)cc1Cl`: the growth is 11%.

For `Cc1ccc(C(=O)C[n+]2cccc3c4ccccc4ccc32)cc1`, the growth was 43.8%.

Regarding `COc1ccc(NC(=O)N/N=C/c2c[nH]c3ccccc23)cc1`, the growth is 43.3%.

Turning to `O=C(CSc1nc2ccccc2c(=O)[nH]1)NNC(=O)c1ccccc1Cl`, the growth is 92.4%.

With `CC[C@]12C=CCN3CC[C@]4(C(=C(C(=O)OC)C1)Nc1cc(OC)c([C@@H]5[C@H]6O[C@H]6[C@@]6(CC)CC(C(=O)OC)=C7Nc8cc(O)ccc8[C@@]78CCN5[C@@H]68)cc14)[C@@H]32`, the growth is 2.37% (active).

As for `O=C(Cc1c(-c2ccccc2[N+](=O)[O-])n(-c2ncnc3c2c(-c2ccccc2)c(-c2ccccc2)n3Cc2ccccc2)[nH]c1=O)c1ccc(Cl)c(Cl)c1`, the growth was 6.14% (active).

Regarding `COc1ccc2[nH]c(O)c(N=Nc3nc(-c4ccc(Cl)cc4)cs3)c2c1`, the growth is -21.5% (active).

On to `O=C(CSc1nnc(-c2ccc(-c3nc4ccccc4[nH]3)cc2)o1)Nc1ccccc1`, for which the growth was 109%.

Consider `CN(C)CCOc1ccc(C(=O)C2[C@H](c3ccc(Cl)cc3)[C@@H](c3ccccc3)NC23C(=O)Nc2ccc(Cl)cc23)cc1` (stereo not given in full), for which the growth is -81.7% (active).

Take `COc1cc(/C=C/C(=O)c2cnn(-c3cc(=O)[nH]c4ccc(Cl)cc34)c2C)cc(OC)c1OC`: the growth was -31.4% (active).
